The nature of experiment [1]: Primary qHTS for inhibitors of nuclear receptor binding SET domain protein 2 (NSD2) in an RCH-ACV wild type WT cells (2C) (AID 1645877). Further: nearly all actives have a fitted effect of over 70% in size. Further: potency means the concentration at half of the fitted maximal effect. On activity change, negative = cell killing: on the % scale 0 is the no-effect control and ±100 the full control effect.
Experiment [2] addresses Glutathione peroxidase 1 (Homo sapiens) (UniProt P07203). The experiment in a line: Primary qHTS Assay for Inhibitors of Recombinant Selenoprotein Glutathione Peroxidase 1 (GPX1) (AID 1845191). Further: nearly all actives have a fitted effect of over 65% in size. On activity, negative = inhibition: on the % scale 0 is the no-effect control and ±100 the full control effect. The gist of the method: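 GR-coupled assay: compounds preincubated 30 min at room temperature with GPX1, then reaction started with CHP; final 10 nM GPX1, 1 mM GSH, 0.5 mM CHP, 0.5 mM NADPH, 100 nM GR, 0.01% BSA, pH 7.5 Tris buffer. NADPH fluorescence (340/450 nm) read at 0 and 15 min.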

Experiment [3] concerns the target Phospholipid hydroperoxide glutathione peroxidase GPX4 (Homo sapiens) (UniProt P36969). As to the kind of experiment: Primary qHTS Assay for Inhibitors of Recombinant Selenoprotein Glutathione Peroxidase 4 (GPX4) (AID 1845192). Further: nearly all actives have a fitted effect of over 65% in size. On activity change, negative = inhibition: series mostly up to about 50 µM; on the % scale 0 is the no-effect control and ±100 the full control effect. The method in brief:
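GR-coupled assay: recombinant GPX4 preincubated 30 min with compound at room temperature; final 200 nM GPX4, 1 mM GSH, 0.5 mM cumene hydroperoxide, 0.5 mM NADPH, 100 nM GR, 0.01% BSA, pH 7.5 Tris. NADPH fluorescence (340/450 nm) read at 0 and 15 min.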

Experiment [4] has as its target Luciferin 4-monooxygenase (Photinus pyralis) (UniProt P08659). The experiment in a line: Primary firefly luciferase (FLuc) qHTS assay for identification of artifact compounds. (AID 1845220). Further: nearly all actives have a fitted effect of over 60% in size.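 On activity change, negative = inhibition: series mostly up to about 54 µM; plate controls were DMSO vehicle for no effect and no enzyme for full effect.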 The method in brief:
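Titrated compounds were incubated 15 min at RT, protected from light, with luciferin and ATP at 10 uM; reaction started with 10 nM FLuc, luminescence imaged at 5 min, and concentration-response fitted by Hill equation.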
(qHTS replaces the single test concentration by a dilution series.)

A short description of experiment [5]: Primary fluorescence-based thiol-reactive (MSTI) qHTS assay for identification of artifact compounds. (AID 1845221). Further: nearly all actives have a fitted effect of over 65% in size. Further: potency means the concentration at half of the fitted maximal effect.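 On activity change, negative = thiol reactive: series mostly up to about 54 µM; thiol-reactive compounds lower the probe fluorescence signal.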 The gist of the method: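 qHTS titration of compound; 4 uM MSTI, PBS pH 7.4, 2% DMSO; 1 h RT, dark; fluorescence 525/598 nm; normalized to Acetyl-MSTI and MSTI; 4-parameter Hill fit.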
Experiment [6] has as its system Nanoluciferase (engineered Oplophorus gracilirostris luciferase). As to the kind of experiment: Primary Nanoluciferase (NLuc) qHTS assay for identification of artifact compounds. (AID 1845222).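 Further: NLuc secreted into diluted conditioned medium of S16 cells; series mostly up to about 54 µM; 0% = DMSO and -100% = no enzyme.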 The method in brief: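 qHTS format, against NLuc in S16 cell-conditioned medium. Nano-Glo substrate 1:100 was added after 15 min at room temperature. Luminescence was taken after a further 5 min.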

Values without a mark were called inactive. Records with an inconclusive call do not appear. The source made the active and inactive calls. The call rests on the fitted dose curve; in most records, active means well fitted curve in the direction sought with a large enough effect; inconclusive means small, poorly fitted or top-dose-only effect, or another doubt; inactive means no such curve, though single readings can be large; an effect the other way counts as inactive or inconclusive.

Phospholipid hydroperoxide glutathione peroxidase GPX4 (Homo sapiens), sequence (P36969 whole entry, looked up): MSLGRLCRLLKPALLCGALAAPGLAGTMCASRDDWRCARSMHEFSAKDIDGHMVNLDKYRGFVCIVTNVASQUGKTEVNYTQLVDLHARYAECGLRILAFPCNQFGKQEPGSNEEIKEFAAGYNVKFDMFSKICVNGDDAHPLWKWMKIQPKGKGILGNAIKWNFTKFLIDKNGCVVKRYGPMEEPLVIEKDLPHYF
Glutathione peroxidase 1 (Homo sapiens), sequence (P07203 whole entry, looked up): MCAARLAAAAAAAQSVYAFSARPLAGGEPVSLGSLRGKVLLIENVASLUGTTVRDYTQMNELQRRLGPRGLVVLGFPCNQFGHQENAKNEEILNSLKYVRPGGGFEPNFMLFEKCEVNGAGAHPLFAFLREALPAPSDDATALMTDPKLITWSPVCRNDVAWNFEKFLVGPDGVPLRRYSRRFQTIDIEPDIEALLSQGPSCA

Take `CC1OC(OC2CCC3(C)C(CCC4(C)C3CC=C3C5CC(C)(C)CCC5(C(=O)OC5OC(CO)C(O)C(O)C5O)CCC34C(=O)O)C2(C)C)C(O)C(O)C1O` (configuration not stated): the Potency result in experiment [1], in experiment [2], in experiment [3], in experiment [4], in experiment [5] and in experiment [6] was “inactive” throughout.
Turning to `COc1c2c(c(CO)c3c1C(=O)OC3)OC1(C)CCC3(O)C(C)(C)OC(=O)CCC3(C)C1C2` (configuration not stated), the Potency entry in experiment [1], in experiment [2], in experiment [3], in experiment [4], in experiment [5] and in experiment [6] was “inactive” each time.
In the case of `C/C=C1\[C@H](OC2OC(COC3OC(CO)C(O)C(O)C3O)C(O)C(O)C2O)OC=C(C(=O)OC)[C@H]1CC(=O)OCCc1ccc(O)cc1` (some centres not stated), the Potency entry in experiment [1], in experiment [2], in experiment [3], in experiment [4] and in experiment [6] was “inactive” throughout. Also, the Potency in experiment [5] was 5610 nM (active).
Regarding `CC1(C)CCC2(C(=O)OC3OCC(O)C(O)C3O)CCC3(C)C(=CCC4C5(C)CC(O)C(OC6OC(COC7OCC(O)C(O)C7O)C(O)C(O)C6O)C(C)(C)C5CCC43C)C2C1` (configuration not stated), the activity change, negative = cell killing in experiment [1] was -0.57% [at 9.23 µM]. The Potency result in experiment [2] and in experiment [3] was “inactive” each time. Further, the outcome in experiment [4] was “inactive [at 11.6 µM]”. Also, in experiment [5], the activity change, negative = thiol reactive is -15.2% [at 11.5 µM]. Moreover, the activity, negative = inhibition in experiment [6] is 0.507% [at 11.6 µM].
With `C=C1CCC2C(C)(C(=O)O)CCCC2(C)C1CCC(C)CC(=O)O` (configuration not stated), the Potency result in experiment [1], in experiment [2], in experiment [3], in experiment [4], in experiment [5] and in experiment [6] was “inactive” each time.
As to `O=C(O)[C@H](Cc1ccc(Nc2nccc3ccncc23)cc1)NC1=C(Br)C(=O)C12CCCCC2`, the Potency result in experiment [1], in experiment [2], in experiment [3], in experiment [4], in experiment [5] and in experiment [6] was “inactive” throughout.
On to `CC1CCC2C(C)(C)[C@@H](O)CC[C@]2(C)C12Cc1c(O)cc3c(c1O2)CN(C(CCC(=O)O)C(=O)O)C3=O` (some centres not stated), for which the Potency entry in experiment [1], in experiment [2], in experiment [3], in experiment [4], in experiment [5] and in experiment [6] was “inactive” each time.
As to `CC1(C)CC[C@]2(C(=O)O[C@@H]3O[C@H](CO[C@@H]4O[C@H](CO)[C@@H](O)[C@H](O)[C@H]4O[C@@H]4O[C@H](CO)[C@H](O)[C@H](O)[C@H]4O)[C@@H](O)[C@H](O[C@@H]4O[C@H](CO)[C@@H](O)[C@H](O)[C@H]4O)[C@H]3O)CC[C@]3(C)C(=CCC4[C@@]5(C)CC[C@H](O[C@@H]6OC[C@@H](O)[C@H](O)[C@H]6O)[C@@](C)(C(=O)O)C5CC[C@]43C)[C@@H]2C1` (some centres not stated), the activity change, negative = cell killing in experiment [1] is -8.76% [at 9.23 µM]. Also, the outcome in experiment [2] is “inactive [at 9.52 µM]”; in experiment [3], “inactive [at 9.73 µM]”. Moreover, the activity change, negative = inhibition in experiment [4] is 3.08% [at 11.6 µM]. Besides, in experiment [5], the activity change, negative = thiol reactive was 79.6% [at 11.5 µM]. Besides, the activity, negative = inhibition in experiment [6] was 0.986% [at 11.6 µM].
On to `CC1CC(C(O)C(C)(C)O)OC2CC3(C)C4(C)CCC5C(C)(C)C(=O)CCC5(C)C4CCC3(O)C12O` (configuration not stated), for which the Potency entry in experiment [1], in experiment [2], in experiment [3], in experiment [4], in experiment [5] and in experiment [6] was “inactive” throughout.
Turning to `CC(C)(C#N)c1ccc(N2C(=O)OCc3cnc4ccc(-c5cnc6ccccc6c5)cc4c32)cc1`, the Potency in experiment [1] was 817 nM (active). Also, the Potency result in experiment [2], in experiment [3], in experiment [4], in experiment [5] and in experiment [6] was “inactive” each time.
Turning to `Cc1nc(Nc2n[nH]c3c2CN(C(=O)NC(CN(C)C)c2ccccc2)C3(C)C)c2sccc2n1` (configuration not stated), the Potency in experiment [1] is 5.2 nM (active). The Potency result in experiment [2], in experiment [3], in experiment [4], in experiment [5] and in experiment [6] was “inactive” throughout.
Take `CC(C)=CC/C=C(\C)[C@H]1CC[C@]2(C)[C@@H]1[C@H](O)C[C@@H]1[C@@]3(C)CC[C@H](O)C(C)(C)[C@@H]3[C@@H](O[C@@H]3O[C@H](CO)[C@@H](O)[C@H](O)[C@H]3O)C[C@]12C`: the Potency entry in experiment [1], in experiment [2], in experiment [3], in experiment [4], in experiment [5] and in experiment [6] was “inactive” each time.
As to `O=C(CCc1nnc2n(Cc3ccc(Cl)cc3)c(=O)c3ccccc3n12)NCCC1=CCCCC1`, the Potency result in experiment [1], in experiment [2], in experiment [3], in experiment [4], in experiment [5] and in experiment [6] was “inactive” in each case.
On to `CC1OC(OC2C(C)OC(OC3C(OC(=O)C45CCC(C)(C)CC4C4=CCC6C7(C)CCC(OC8OC(C(=O)O)C(O)C(O)C8OC8OC(CO)C(O)C(OC9OC(C)C(O)C(O)C9O)C8O)C(C)(CO)C7CCC6(C)C4(C)CC5)OC(CO)C(O)C3O)C(O)C2O)C(O)C(O)C1O` (configuration not stated), for which, in experiment [1], the activity change, negative = cell killing was 3.53% [at 9.23 µM]. Moreover, the activity, negative = inhibition in experiment [2] was -14% [at 9.52 µM]; in experiment [6], 2.74% [at 11.6 µM]. The activity change, negative = inhibition in experiment [3] is -14.3% [at 9.73 µM]; in experiment [4], -4.3% [at 11.6 µM]. Moreover, the activity change, negative = thiol reactive in experiment [5] was 122% [at 11.5 µM].
For `C#CCN(Cc1cc2c(=O)n(C)c(CN3CCN(C)CC3)nc2cc1Cl)c1ccc(C(=O)NCc2cccnc2)cc1`, the Potency entry in experiment [1], in experiment [2], in experiment [3], in experiment [4], in experiment [5] and in experiment [6] was “inactive” in each case.
Take `COC(=O)N1CCC(n2ncc3c(N4CCOCC4)nc(-c4ccc(NC(=O)Nc5ccc(CO)cc5)cc4)nc32)CC1`: the Potency in experiment [1] was 18.3 nM (active). In addition, the Potency entry in experiment [2], in experiment [3], in experiment [4], in experiment [5] and in experiment [6] was “inactive” each time.
Regarding `COC(=O)C12C(=O)C(C)=C(O)C1(C)C(C)=CC1C3(CO)CCC(O)C(C)(C)C3CCC12C` (configuration not stated), the Potency entry in experiment [1], in experiment [2], in experiment [3], in experiment [4], in experiment [5] and in experiment [6] was “inactive” in each case.

The values above are taken from PubChem BioAssay (NCATS).
